Measurements from paper PMC12864922, “TDP-43 directly inhibits mRNA accumulation in neurites through modulation of mRNA stability”.
Over roughly 9,900 sequences, “r (bound/input frequency ratio)” has its median near 0.7; the highest 2% begin near 6.5. Shown is part of a subset that was picked to be rich in the highest values.

B1: ENSMUSG00000004113.257|Cacna1b|213:217 (ssRNA)
RNA: GGGAGUUCUACAGUCCGACGAUCGCUUCGAUAUCCGCAUGCUAGAUGCUGAAGAGUGCAAAACGCUAGCAAAGAAGAGGCUGGGGUUAGAGGAAGAAGCCCGCACUGGCCGUGUUACAAGAAACUGGCAGGAAGGAAAUGGCCCUGGAACAGGCCAGGUGCCUAGAGCUAAGUCAGGCCCCUGGCUUAGCACUAGAAAAAAUAAAACCUCAUGGCUGCUUUGCAAAGGGAAAACCCAUGCUCAGGAAGGUGUUCACACACCACAGAUAGCUGGGAGGCCACGAGAGAAAGGUUGCACACAGACCUCUUGCGGUCGCACUAGUGUGGAAUUCUCGGGUGUCAAGG
B2: ENSMUSG00000028439.88|Fam219a (ssRNA)
RNA: GGGAGUUCUACAGUCCGACGAUCGCUUCGAUAUCCGCAUGCUAGGAAAGGGGUUUUGAGAAGAAAAGGAUCCAAGCAAUGGGGGCAGUUCUCACACCUCAGAGCCCCUCUCCCCAAACCCUGUGCCAGCCCAUAUACCUAUUUGUGUUUUCCCCUCAUCUCCAGAUGGGAAGCCUGGCAGCGCUGUCCAAAGGGAUACUGUCUCUCCAUUAGAUAACUCCUUCCACUGUCUCCCUCCCCCGCUUUCUUACUUUCUGAGGGUUGGGAAGGUAAGAUGGGCCUUAGAGAGAAGCCAGGUUUGGGGCUCUUGCGGUCGCACUAGUGUGGAAUUCUCGGGUGUCAAGG
B3: ENSMUSG00000031028.91|Tub (ssRNA)
RNA: GGGAGUUCUACAGUCCGACGAUCGCUUCGAUAUCCGCAUGCUACAAGCUGUAUGUAGAAAAAGCUCUGGUGGUCAGCAGAAAGCACUCCCACUUCAAAAGGGCCCAUUAGGCCCAAAGGGGGUUAGGAGUGGUAGGGAUAGGUGCGUGGCAGGUCCCUGCUAGGAUUGCAGGGGCCUGGCCAUGUGUAUUAGCUGGAGGCUUAGAAUGCUAGCUCAUUUGUUGCUACAGAUUUGCCCAGUGCUUGCACACGUAAGAACCCAGCUCUCAAGGCCAAAUAUCUGAGUGGAUGGGGAUGAUAGGAGCUCUUGCGGUCGCACUAGUGUGGAAUUCUCGGGUGUCAAGG
B4: ENSMUSG00000031028.31|Tub|122:126 (ssRNA)
RNA: GGGAGUUCUACAGUCCGACGAUCGCUUCGAUAUCCGCAUGCUACUGCCUGCCAAGACAGCCCUGCCUACCCUCUGUUCAUAGGCCCUCUAUGGGCUUUCUGGCCUUACCAACCAGAGACUGGCUGCUCUGCCUCUGCUGCUGAAGCAGGGGGGACAGCAAAUGGCAUACACAGGAGAAGAAUAUUUCUGUGCCCCAAGGUCAACACACAUGCCCAGUCCUGGGUCAGUCCCCUGCUGCAGUGGUGUUAUCACACCGGAAAGCCUCUUCACCUGGAGGUACAGAGGGAGAGGAAGCACAAGCCUCUCUUGCGGUCGCACUAGUGUGGAAUUCUCGGGUGUCAAGG
B5: ENSMUSG00000042529.154|Kcnj12 (ssRNA)
RNA: GGGAGUUCUACAGUCCGACGAUCGCUUCGAUAUCCGCAUGCUAAACACCAGAGUGGGUGCUUCUUAGAAAAGGACACUCAGGAAAUUAGUAUGGGGUCUGGGUCCCACAUCCCCAGGAAGUGGGUCAGCCCCACGUCCCCCGCUGGACUCACAGCUUGAGUUGUGCCUUAGAGACUCUGGUUGUCUGGCUUCCGUCAUUUCUGGUUUUCUCAGACUUGUUUAAUCUUUCCCUACUGCCCUAAGUCCACUCAUGAAGCUCCCCAGGCCCUUCUGAGAUUGCAGAGGCUGCUUGCUCAUAGCCAUCUCUUGCGGUCGCACUAGUGUGGAAUUCUCGGGUGUCAAGG
B6: ENSMUSG00000061578.1390|Ksr2|74:78;177:181 (ssRNA)
RNA: GGGAGUUCUACAGUCCGACGAUCGCUUCGAUAUCCGCAUGCUACUUUGUAAAUGAUUCUGUUGCCUUUUUCUAAACACAAAGUAUAUAUACCUAUAAAUGCUAUAUAUAUUAUAUAACACAAUAUACAUAAAGACUACUUCUUGUACAGCCCUCCACGGACCUCAGGCCCACUGUUUUCUCCAUGUCUGUCUGUACUGACUGUUGCAGAAUGAGCUGAUCAUACAUCUUGAUUCUCCAUUUUCCUUCUGGACCACAUGUCUCUUCCUUUUCCUUUUUAGAUCUGUCUUGCUCUCUGUCUCUCUCUCUUGCGGUCGCACUAGUGUGGAAUUCUCGGGUGUCAAGG
B7: ENSMUSG00000022095.44|Fam160b2 (ssRNA)
RNA: GGGAGUUCUACAGUCCGACGAUCGCUUCGAUAUCCGCAUGCUACUGGCUCCUAAGGCAGUGGUAUUCUUGGAGCCUUUUAGAGGAGCUAGAGGAUGGCCAGUGAGCGCCUAGAUGCUGCCCUGCAUGUGUUGCGUGACUAUCUCUGCUAUAUUGUGACCAGGGCCACAACAUGAGACAACUCCAGGGGCCAGGGAGAUGAACUGCUGUCUUUGAGGCUGGCUAAAAAAACAAUCCAGUCCAGAGAGAUGGGGAGGGGGGGAGCAAGAACCCUGUCUGUUACAUUAGGUAUCAUGGAAGCUGCUCUCUUGCGGUCGCACUAGUGUGGAAUUCUCGGGUGUCAAGG
B8: ENSMUSG00000029636.316|Wasf3 (ssRNA)
RNA: GGGAGUUCUACAGUCCGACGAUCGCUUCGAUAUCCGCAUGCUAUGGCAAAACUUUUUUUGGUAAGGUCCUUAUGCUCUCAGGGUGGAGGGAAGACAUUAAAGCUACGCAGCCAUUGUCAGGAUUUUUUCUACUGAUGUCACAUCAGAAUAUAACUAGUGGCUCCUUACUCACAAAUGUUCACGAGCUUCUCCGUUGUCACUUGUCCUGUAGUUUUGCCAACAAGUUAAUUUUAGUUUGAUUUUAUAGCUAGAGAGAAAGCUUUUGCCCGUUGCAUUCUGUAACCUUCAAAAGAAUGAGAAACGCUCUUGCGGUCGCACUAGUGUGGAAUUCUCGGGUGUCAAGG
B9: ENSMUSG00000061578.330|Ksr2|114:118 (ssRNA)
RNA: GGGAGUUCUACAGUCCGACGAUCGCUUCGAUAUCCGCAUGCUACUCCAAGGAAGCCAGGGGAGGGGGACUCCUCAGGAAGGAGUGACCAGUCACCUGCCUCCCAGGGUUCUGCCUUGCCCUUAAGCUAGGGUCCUUCAAGCAUCCACAGACUUAGACACACGUGGUAACAUGCUUGUAAUCCUGGCACUCUGGAGGCUGAGGCAGGAGGAUAACAAGUCUAGACUAUAUAUGAUUUCUGAGGGUCUGUUAGUGAAUAAGUACCUGGAUGACAUGGGACAAGUCCCAGCCUUCCCUGCUCCUGCCUCUUGCGGUCGCACUAGUGUGGAAUUCUCGGGUGUCAAGG
B10: ENSMUSG00000061578.809|Ksr2 (ssRNA)
RNA: GGGAGUUCUACAGUCCGACGAUCGCUUCGAUAUCCGCAUGCUACUUUGCCUCUACUAGAUGAUCUUGCAUCUGUCUUUGUGGGACUCUUUUUAUGAGGAACCAGUCCUGUUGAAUCGGGGUGCUCUGUAUUAGUUAUUUUUGUAACUUGUGAUUGUAACCAAAUGCCCGAUAGAAACAGCAUUCUGGCUCACAGUUUCAAAGGGCUCAGUCCAUAGCUGCCUGACUCUGUGUUUCUAGGCCUUUCUUGAGGCAAGUGUUCAUCAUGAUAGUGUGAGGGUGAGGAGGAGUUUCUUCAUGGCAAACUCUUGCGGUCGCACUAGUGUGGAAUUCUCGGGUGUCAAGG
B11: ENSMUSG00000034801.220|Sos2 (ssRNA)
RNA: GGGAGUUCUACAGUCCGACGAUCGCUUCGAUAUCCGCAUGCUAAUUUGACUAAUUUGUAAGUCUGGAACAAAAGUGUCUUAUGGCAUAAGAACCAACUGCCAUUGUCAAACCUAUUAACUGUCUUUAAUCUCGUGUUAACUGAAAUUUUUGAAAAGUUUUUCCAGAUUAGUAAUAUUUAAACAGAAAAUACUUUAAAAAGCUUUAUUAAAUUUUUUAAUCAGGAUAAAGCUUUGCCAUUUGGAUACUAUCAUUCAAAGUGAUCAAGGUAUGUAUGUUAUGCUGAUAGUGCAGUAGCAGCCAUUCUCUUGCGGUCGCACUAGUGUGGAAUUCUCGGGUGUCAAGG
B12: ENSMUSG00000031028.102|Tub (ssRNA)
RNA: GGGAGUUCUACAGUCCGACGAUCGCUUCGAUAUCCGCAUGCUAGGCCCAAAGGGGGUUAGGAGUGGUAGGGAUAGGUGCGUGGCAGGUCCCUGCUAGGAUUGCAGGGGCCUGGCCAUGUGUAUUAGCUGGAGGCUUAGAAUGCUAGCUCAUUUGUUGCUACAGAUUUGCCCAGUGCUUGCACACGUAAGAACCCAGCUCUCAAGGCCAAAUAUCUGAGUGGAUGGGGAUGAUAGGAGUCAUCCAGUAGACUCCCUACAUCAGGGCUCUCAGCAGCCCCAGCACAACACCUAUGACACACACACCUCUUGCGGUCGCACUAGUGUGGAAUUCUCGGGUGUCAAGG
B13: ENSMUSG00000032194.202|Kank2|53:57 (ssRNA)
RNA: GGGAGUUCUACAGUCCGACGAUCGCUUCGAUAUCCGCAUGCUAGACAGGCUGCACCUUUCUCUAACUGGGGUUCCUUUCUGGCCCCAGGAUCUCACACACGUUCGUGGGGGGAUUUUGUUGUUGUUUCUUUGUUUCUUUUCUUCAUAAAGAAGAAAAAGGAAACAACUUCUAGAUGUGCCUUGCGAUAGGGAGGACUUUGUCCUCUCAAGUCUCCCUGUCGUAUCCAGAUCACAGCUGAACCCACUGGGCCUUGGCGCCAAACCUCAGCAGGGCAGCAUUGAGACUCAUGGACUAAAGGAAAGCUCUUGCGGUCGCACUAGUGUGGAAUUCUCGGGUGUCAAGG

target: TDP-43 (Homo sapiens, UniProt Q13148 1-414); assay: RNA Bind-n-Seq with designed 260-mer pool; 25 mM Tris-HCl, 150 mM KCl, 3 mM MgCl2, BSA (printed 500 mg/mL), 20 units/mL SUPERase IN; pH not stated; 500 nM RNA pool, 1 h, 4 C; TDP-43 5, 50, 500 nM; high values mean tight binding; conditions: protein: recombinant; tags: SBP (GST cleaved off with PreScission; pGEX-GST-SBP)
Sequence (Q13148 whole entry): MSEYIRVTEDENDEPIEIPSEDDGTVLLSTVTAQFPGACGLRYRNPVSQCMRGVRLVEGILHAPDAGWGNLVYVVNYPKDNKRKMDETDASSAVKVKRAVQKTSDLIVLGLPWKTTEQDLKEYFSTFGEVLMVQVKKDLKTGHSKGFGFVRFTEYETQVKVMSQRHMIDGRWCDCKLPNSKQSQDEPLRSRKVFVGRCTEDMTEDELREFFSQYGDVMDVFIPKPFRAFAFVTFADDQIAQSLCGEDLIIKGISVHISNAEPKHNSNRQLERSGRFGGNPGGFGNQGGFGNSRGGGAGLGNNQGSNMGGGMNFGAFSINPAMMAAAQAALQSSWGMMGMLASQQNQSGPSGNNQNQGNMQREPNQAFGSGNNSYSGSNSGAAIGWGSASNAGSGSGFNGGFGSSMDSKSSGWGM
How it was run: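 An in vitro-transcribed pool of 260-nt 3′ UTR oligos (500 nM) was incubated for 1 h at 4 °C with recombinant SBP-tagged TDP-43 at 5, 50 or 500 nM held on streptavidin beads. The buffer contained 25 mM Tris-HCl, 150 mM KCl, 3 mM MgCl2, BSA and SUPERase IN. Biotin-eluted bound RNA was sequenced, and binding, R, is each oligo's normalized read abundance in the bound sample over that in input.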

Question: How did the binding signal turn out when B1 was run?
Answer: 0.718 R (bound/input frequency ratio)

Question: For B2, which binding signal is on record?
Answer: 0.765 R (bound/input frequency ratio)

Question: For B3, which binding signal is on record?
Answer: 5.97 R (bound/input frequency ratio)

Question: B4 was tested. Which binding signal did it give?
Answer: 0.475 R (bound/input frequency ratio)

Question: B5 was tested. Which binding signal did it give?
Answer: 0.462 R (bound/input frequency ratio)

Question: For B6, which binding signal is on record?
Answer: 0.257 R (bound/input frequency ratio)

Question: With B7 as the binder, how does the binding signal read?
Answer: 1.48 R (bound/input frequency ratio)

Question: With B8 as the binder, how does the binding signal read?
Answer: 0.157 R (bound/input frequency ratio)

Question: For B9, which binding signal is on record?
Answer: 1.65 R (bound/input frequency ratio)

Question: With B10 as the binder, how does the binding signal read?
Answer: 0.455 R (bound/input frequency ratio)

Question: B11 was tested. Which binding signal did it give?
Answer: 0.0389 R (bound/input frequency ratio)

Question: How did the binding signal turn out when B12 was run?
Answer: 1.03 R (bound/input frequency ratio)

Question: Which binding signal does the source give for B13 here?
Answer: 0.269 R (bound/input frequency ratio)
